Screening data: PubChem, several laboratories
MazF activator – activators of E. coli MazEF toxin-antitoxin RNase; activation, % at 20 µM; 350,000 tested, 0.32% active; P0AE70; FAM/BHQ RNA-DNA oligo cleavage fluorescence, 5 h; in the data active means activation above about 50%
BoNT-A LC inh2 – blocks Botulinum neurotoxin A light chain protease | inhibition, % at 10 µM | multiplex microsphere protease substrate cleavage, flow cytometry | 360,000 tested, 0.17% active | AID 588499; further: plate controls were buffer without enzyme for full effect and enzyme alone for no effect
Autofluor counter – counter-screen for toxin protease inhibitors: compound fluorescence; compound autofluorescence counterscreen, microsphere flow cytometry; hits give high values; fluorescence intensity (concentration not given with the values); 360,000 tested, 3.1% active; AID 624483; in the data active means fluorescence intensity above about 16000; inconclusive means no clear call, values can overlap the other calls
BoNT-F LC inh – BoNT F light chain protease inhibition | Multiplex microsphere protease cleavage assay, flow cytometry | AID 588497 | inhibition, % at 10 µM | 360,000 tested, 0.22% active; in the data active means inhibition above about 35%, passing the limit was not always enough; inconclusive means no clear call, values can overlap the other calls; further: plate controls were buffer without enzyme for full effect and enzyme alone for no effect
PfHsp40 rescue – restores yeast growth despite PfHsp40 toxicity; S. cerevisiae expressing PfHsp40, growth rescue, ATP luminescence; growth rescue, % at 12.5 µM; 340,000 tested, 0.68% active; in the data active means growth rescue above about 28%, passing the limit was not always enough; inconclusive means no clear call, values can overlap the other calls;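 further: yeast W303a lacking pdr1 and pdr3 grown in galactose medium; growth measured after three days at 30 °C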
Anthrax LF inh2 – blocks Bacillus anthracis lethal factor protease | P15917 | multiplex microsphere protease cleavage assay, LF | inhibition, % at 10 µM | 360,000 tested, 0.12% active | AID 588501; further: plate controls were buffer without enzyme for full effect and enzyme alone for no effect
* = called active by the depositor; ? = inconclusive; / = no result given. A selection: hits, their analogues and other compounds. The true share with any hit is near 4.3%. Unless noted, no stated cut-off is given here; in the data, active means inhibition above about 30%; inconclusive means no clear call, values can overlap the other calls; inactive means below that.

SMILES | MazF activator | BoNT-A LC inh2 | Autofluor counter | BoNT-F LC inh | PfHsp40 rescue | Anthrax LF inh2
COc1ccc(CNC(=O)C(C#N)c2nc3ccccc3nc2N2CCN(C)CC2)cc1 (stereo unspecified) | 0 | 0 | 3038 | -6 | 0 | -3
CN1C(=O)NC(=O)C2(Cc3ccccc3N3CCOCC32)C1=O (stereo unspecified) | 5 | ? | 17659* | -6 | -1 | 3
COc1ccc(-c2nc(-c3cccc(C)c3)no2)cc1OC | 5 | 0 | 7951 | -1 | -1 | -6
O=C(Cn1nc(-c2ccccc2)ccc1=O)Nc1ccc(N2CCN(C(=O)c3ccccc3)CC2)cc1 | -5 | 1 | 22910* | 0 | -1 | -1
NNC(=O)C(Cc1cnc[nH]1)NC(=O)OCc1ccccc1 (stereo unspecified) | 14 | -3 | 3709 | 0 | 0 | -2
CSc1ccc(CN(C)C(=O)C23CC4CC(CC(Cl)(C4)C2)C3)cc1 | 3 | -1 | 6348 | -5 | 2 | 1
Cc1ccc(CCC(=O)Nc2ccc(Cl)cc2Cl)o1 | -9 | 0 | 3523 | -3 | / | -5
Cc1ccc(-c2csc3ncnc(SCC(N)=O)c23)cc1 | 2 | 0 | 2571 | 1 | 0 | -1
C/C(=N\NC(=S)NCCc1ccccc1)c1cccs1 | -16 | 0 | 2098 | -4 | 96* | 0
CCCNC(=O)c1nnsc1S(=O)(=O)c1ccc(Cl)cc1 | 3 | -2 | 3452 | -10 | 120* | -3
CC(C)CCNC(=O)c1ccc(CSCc2cccc(F)c2)o1 | -20 | 5 | 17562* | 4 | 2 | -4
OC(CNCC1CCCO1)COc1ccc(OCC(O)CNCC2CCCO2)cc1 (stereo unspecified) | 160* | -1 | 2950 | -9 | 0 | -3
C/C(N)=C(/C#N)C(=O)CSc1nc2scc(-c3ccc(F)cc3)c2c(=O)n1C | 29 | 0 | 3226 | -4 | -1 | 0
COc1ccc(Cl)cc1C(=O)NC1CC(C)(C)NC(C)(C)C1 | 13 | 0 | 3630 | 2 | / | 0
COc1cccc(CN2CCN(Cc3cc(OC)c(OC)cc3[N+](=O)[O-])CC2)c1 | -2 | ? | 16274* | 14 | 0 | -13
Clc1ccc(-c2nnc(-c3ccccc3Cl)o2)cc1 | -5 | -4 | 17061* | -6 | 0 | -6
CCOC(=O)C1CCN(C(=O)N(C)C)CC1 | -7 | 0 | 23160* | 1 | 0 | -3
CCc1c(C2(O)CCCCC2)[nH]c2cnccc12 | 3 | 0 | 3412 | -10 | -3 | -4
CN1C(=O)NC(=O)[C@]2(Cc3ccccc3N3CCN(c4ccccc4)CC32)C1=O (stereo partly specified) | 4 | -2 | 16912* | -1 | -1 | -2
O=C(CC(C(=O)O)c1ccc(Cl)cc1)c1ccc(Br)cc1 (stereo unspecified) | 2 | 0 | 3525 | 1 | 1 | -2
Nc1nc(Br)c2c(F)cccc2c1-c1ccccc1 | 32 | -4 | 21859* | -5 | 0 | 1
COCCNC(=O)CN(C(=O)Cn1nnc2ccccc21)c1cccc(C)c1C | 7 | -1 | 4572 | 1 | 0 | -6
CCOC(=O)C1=C(N)Oc2cc(C)oc(=O)c2C12C(=O)N1c3c(cccc32)C(C)=CC1(C)C (stereo unspecified) | 1 | 3 | 21518* | 2 | 1 | -8
CCN(C(=O)COC(=O)c1ccccc1NCCO)C1CCS(=O)(=O)C1 (stereo unspecified) | 7 | 0 | 5561 | -9 | 0 | 1
Cc1ccc(/C=N/NC(=S)NCCc2ccccc2)s1 | 3 | -1 | 4496 | -6 | 0 | -3
SMILES | MazF activator | BoNT-A LC inh2 | Autofluor counter | BoNT-F LC inh | PfHsp40 rescue | Anthrax LF inh2
Cc1cc(NC(=O)c2cc(-c3ccccc3)on2)n(-c2ccccc2)n1 | -211 | 1 | 4140 | 16 | -1 | -8
O=C(OCc1ccccc1)N1CCC2CC1c1cc(Cl)ccc12 (stereo unspecified) | -26 | 0 | 3720 | 7 | 0 | -5
O=C(CCc1c[nH]c2ccccc12)N1CCN(S(=O)(=O)c2ccc([N+](=O)[O-])cc2)CC1 | 4 | 0 | 3611 | 1 | / | -1
O=C(NCc1cccc(Cl)c1)c1ccco1 | 3 | -1 | 22733* | -2 | 0 | 0
COc1ccc(C(=O)Nc2ccccc2-c2nnn(CC(=O)Nc3ccc4c(c3)OCCO4)n2)cc1 | -11 | -1 | 20699* | -1 | 0 | 0
CN(C)c1ccc(/C=C/C(=O)c2cccc(Br)c2)cc1 | -633 | 40* | 33462* | 84* | 5 | 35*
CCOc1cc(C(=O)OCC(=O)Nc2cc(C)on2)cc(OCC)c1OCC | -2 | -5 | 22120* | -6 | 0 | 3
Cc1ccc(S(=O)(=O)N2CCN(S(=O)(=O)N(C)C)CC2)cc1 | -13 | 0 | 3544 | -3 | -1 | -6
